# The panel holds about 79,000 compounds, 15% with a hit somewhere; the sample as a whole holds those more often. Values without a mark were called inactive. Calls of active or inactive are those of the source. Rule as the data show it: active = growth inhibition above about 70%; inactive = the rest.
# What was measured:
# [1] = NCI Yeast Anticancer Drug Screen. Data for the rad52 strain (AID 147);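 also: 0% = growth of vehicle-treated control cultures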; conditions: S. cerevisiae rad52 mutant growth inhibition, active compounds read high
# How it was run: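 Genetically altered yeast (DNA damage repair defect) treated with compound; inhibition calculated relative to vehicle.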
# [2] = NCI Yeast Anticancer Drug Screen. Data for the wt1 strain (AID 149);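 also: 0% = growth of vehicle-treated wt1 cultures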; conditions: S. cerevisiae wt1 strain (SPY 50644) growth inhibition, active compounds read high
# How it was run: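 Vehicle-normalised growth inhibition; strain wt1; compound exposure.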
# [3] = NCI Yeast Anticancer Drug Screen. Data for the rad50EPP+ strain (AID 151);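 also: 0% = growth of vehicle-treated control cultures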; conditions: S. cerevisiae rad50 mutant strain, active compounds read high
# How it was run: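 Strain rad50EPP+; compound exposure; % growth inhibition vs vehicle.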
# [4] = NCI Yeast Anticancer Drug Screen. Data for the mgt1 strain (AID 153); conditions: S. cerevisiae mgt1 mutant growth inhibition, active compounds read high
# How it was run: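 Read-out: yeast growth inhibition vs vehicle control. Strain mgt1, drawn from a panel altered in DNA damage repair or cell cycle control.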
# [5] = NCI Yeast Anticancer Drug Screen. Data for the rad50 strain (AID 155);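 also: 0% = growth of vehicle-only cultures of the same strain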; conditions: S. cerevisiae rad50 strain growth inhibition, active compounds read high
# How it was run: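 A DNA repair-deficient yeast mutant serves as the test organism; compound-induced growth inhibition is calculated against vehicle-treated cells.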
# [6] = NCI Yeast Anticancer Drug Screen. Data for the mec2-1 strain (AID 157); conditions: S. cerevisiae mec2-1 strain, active compounds read high
# How it was run: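 Cells of the genetically defined mec2-1 yeast strain are incubated with test compound. Inhibition of growth is calculated against vehicle-treated controls.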
# [7] = NCI Yeast Anticancer Drug Screen. Data for the rad14 strain (AID 159);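 also: 0% = growth of vehicle-treated control cultures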; conditions: S. cerevisiae rad14 strain growth inhibition, active compounds read high
# How it was run: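 Vehicle-treated cultures served as the baseline for growth inhibition of a DNA repair-mutant yeast strain exposed to each compound.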
# [8] = NCI Yeast Anticancer Drug Screen. Data for the sgs1 mgt1 strain (AID 161);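 also: 0% = growth of cultures given vehicle only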; conditions: S. cerevisiae sgs1 mgt1 strain, active compounds read high
# How it was run: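 Genetically altered yeast, compound exposure, growth inhibition relative to vehicle.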
# [9] = NCI Yeast Anticancer Drug Screen. Data for the CLN2oe strain (AID 163);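 also: 0% = growth of vehicle-only control cultures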; conditions: S. cerevisiae CLN2oe strain, active compounds read high
# How it was run: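 Strain altered in cell-cycle control, incubated with compound; growth compared to solvent-treated controls.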
# [10] = NCI Yeast Anticancer Drug Screen. Data for the cln2 rad14 strain (AID 165);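 also: 0% = growth equal to vehicle treated cultures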; conditions: S. cerevisiae cln2 rad14 strain, active compounds read high
# How it was run: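 The screen exposed genetically defined yeast (cln2 rad14) to test compounds and scored growth inhibition relative to vehicle-treated controls.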
# [11] = NCI Yeast Anticancer Drug Screen. Data for the bub3 strain (AID 167); conditions: S. cerevisiae bub3 mutant strain, active compounds read high
# How it was run: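 Inhibition values come from growth of compound-treated mutant yeast normalised to vehicle-treated controls.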
# [12] = NCI Yeast Anticancer Drug Screen. Data for the wt2 strain (AID 169);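 also: 0% = growth of vehicle-treated yeast cultures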; conditions: S. cerevisiae wt2 strain growth inhibition, active compounds read high
# How it was run: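 Steps: yeast strain treated with compound; growth recorded; inhibition calculated relative to cultures given vehicle alone.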
# [13] = NCI Yeast Anticancer Drug Screen. Data for the mlh1 strain (AID 171);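 also: 0% = growth of vehicle-treated control cultures of the same strain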; conditions: S. cerevisiae mlh1 strain growth inhibition, active compounds read high
# How it was run: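 Yeast screen: mutant strain plus compound, growth scored against vehicle control wells.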
# [14] = NCI Yeast Anticancer Drug Screen. Data for the sgs1 strain (AID 173);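 also: 0% = growth of vehicle-only control cultures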; conditions: S. cerevisiae sgs1 mutant, active compounds read high
# How it was run: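 Inhibition of yeast growth served as the measure. The mutant strain was treated with each compound, and growth was normalised to cultures receiving vehicle alone.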
# [15] = NCI Yeast Anticancer Drug Screen. Data for the mlh1 rad18 strain (AID 175); conditions: S. cerevisiae mlh1 rad18 strain growth inhibition, active compounds read high
# How it was run: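 Compound-treated yeast growth, normalised to vehicle controls. Strain bears defined DNA repair mutations.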
# [16] = NCI Yeast Anticancer Drug Screen. Data for the rad18 strain (AID 177); conditions: S. cerevisiae rad18 mutant growth inhibition, active compounds read high
# How it was run: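 Inhibition values reflect reduced yeast growth compared with vehicle-treated controls, using a strain engineered with a DNA damage repair defect.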
# [17] = at 5.0 µM (retest, dose inferred, filed as 0.5)
# [18] = at 50.0 µM (retest, dose inferred, filed as 5.0)
smiles,measurement,setting,value
CN(C)CC1=Nc2cccc3cccc(c23)N1,growth inhibition,[1]; at 1.2 µM,-4%
same,growth inhibition,[1]; at 3.7 µM,-6%
same,growth inhibition,[1]; at 11.0 µM,-10%
same,growth inhibition,[1]; at 33.0 µM,2%
same,growth inhibition,[1]; at 100.0 µM,60%
same,growth inhibition,[2]; at 1.2 µM,2%
same,growth inhibition,[2]; at 3.7 µM,-5%
same,growth inhibition,[2]; at 11.0 µM,-6%
same,growth inhibition,[2]; at 33.0 µM,-4%
same,growth inhibition,[2]; at 100.0 µM,21%
same,growth inhibition,[3]; at 1.2 µM,-2%
same,growth inhibition,[3]; at 3.7 µM,-3%
same,growth inhibition,[3]; at 11.0 µM,-2%
same,growth inhibition,[3]; at 33.0 µM,-8%
same,growth inhibition,[3]; at 100.0 µM,13%
same,growth inhibition,[4]; at 1.2 µM,-9%
same,growth inhibition,[4]; at 3.7 µM,-1%
same,growth inhibition,[4]; at 11.0 µM,-7%
same,growth inhibition,[4]; at 33.0 µM,9%
same,growth inhibition,[4]; at 100.0 µM,87% (active)
same,growth inhibition,[5]; at 1.2 µM,-7%
same,growth inhibition,[5]; at 3.7 µM,1%
same,growth inhibition,[5]; [17],-17%
same,growth inhibition,[5]; at 11.0 µM,4%
same,growth inhibition,[5]; at 33.0 µM,51%
same,growth inhibition,[5]; [18],30%
same,growth inhibition,[5]; at 50.0 µM,90.8% (active)
same,growth inhibition,[5]; at 100.0 µM,79% (active)
same,growth inhibition,[6]; at 1.2 µM,-3%
same,growth inhibition,[6]; at 3.7 µM,-3%
same,growth inhibition,[6]; [17],-12%
same,growth inhibition,[6]; at 11.0 µM,-5%
same,growth inhibition,[6]; at 33.0 µM,3%
same,growth inhibition,[6]; [18],17%
same,growth inhibition,[6]; at 50.0 µM,87.4% (active)
same,growth inhibition,[6]; at 100.0 µM,85% (active)
same,growth inhibition,[7]; at 1.2 µM,-2%
same,growth inhibition,[7]; at 3.7 µM,0%
same,growth inhibition,[7]; at 11.0 µM,1%
same,growth inhibition,[7]; at 33.0 µM,51%
same,growth inhibition,[7]; at 100.0 µM,88% (active)
same,growth inhibition,[8]; [17],-21%
same,growth inhibition,[8]; [18],41%
same,growth inhibition,[8]; at 50.0 µM,88.6% (active)
same,growth inhibition,[9]; at 1.2 µM,-4%
same,growth inhibition,[9]; at 3.7 µM,-8%
same,growth inhibition,[9]; at 11.0 µM,5%
same,growth inhibition,[9]; at 33.0 µM,3%
same,growth inhibition,[9]; at 100.0 µM,61%
same,growth inhibition,[10]; [17],-39%
same,growth inhibition,[10]; [18],-16%
same,growth inhibition,[10]; at 50.0 µM,6.8%
same,growth inhibition,[11]; at 1.2 µM,-5%
same,growth inhibition,[11]; at 3.7 µM,-4%
same,growth inhibition,[11]; [17],-26%
same,growth inhibition,[11]; at 11.0 µM,-3%
same,growth inhibition,[11]; at 33.0 µM,17%
same,growth inhibition,[11]; [18],58%
same,growth inhibition,[11]; at 50.0 µM,90% (active)
same,growth inhibition,[11]; at 100.0 µM,85% (active)
same,growth inhibition,[12]; at 1.2 µM,-2%
same,growth inhibition,[12]; at 3.7 µM,-5%
same,growth inhibition,[12]; at 11.0 µM,-6%
same,growth inhibition,[12]; at 33.0 µM,10%
same,growth inhibition,[12]; at 100.0 µM,64%
same,growth inhibition,[13]; at 1.2 µM,0%
same,growth inhibition,[13]; at 3.7 µM,-12%
same,growth inhibition,[13]; at 11.0 µM,-5%
same,growth inhibition,[13]; at 33.0 µM,24%
same,growth inhibition,[13]; at 100.0 µM,87% (active)
same,growth inhibition,[14]; at 1.2 µM,-1%
same,growth inhibition,[14]; at 3.7 µM,-5%
same,growth inhibition,[14]; at 11.0 µM,-5%
same,growth inhibition,[14]; at 33.0 µM,7%
same,growth inhibition,[14]; at 100.0 µM,68%
same,growth inhibition,[15]; [17],-32%
same,growth inhibition,[15]; [18],46%
same,growth inhibition,[15]; at 50.0 µM,90.2% (active)
same,growth inhibition,[16]; at 1.2 µM,-3%
same,growth inhibition,[16]; at 3.7 µM,-20%
same,growth inhibition,[16]; at 11.0 µM,-14%
same,growth inhibition,[16]; at 33.0 µM,1%
same,growth inhibition,[16]; at 100.0 µM,70% (active)

# Reference: PubChem BioAssay (NCI)
